# Screens (PubChem BioAssay)
# A selection: hits, their analogues and other compounds. The true share with any hit is near 19%.
# HT1080NT lethal: kills 2HG-producing HT-1080-NT fibrosarcoma cells | Potency, µM (top dose mostly 46.1 µM), inactives show at the highest dose activity, negative = less viability, usual class: cytotoxic | AID 686970 | 1.6% of 360,000 active | HT-1080-NT fibrosarcoma viability, CellTiter-Glo ATP luminescence, 48 h;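 further: NT is the 2HG producing partner of a matched IDH1 knockdown line; potency means the concentration at half of the fitted maximal effect; 0% = DMSO-treated cells and -100% = media-only wells without cells; nearly all actives have a fitted effect of over 55% in size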
#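 Read-out is CellTiter-Glo luminescence after 10 minutes at room temperature, following 48 hours' compound treatment of HT-1080-NT cells (750 cells/well, RPMI, 5% FBS, 37 degrees C).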
# DT40 TDP1 CPT: DT40-hTDP1 cell growth loss with CPT | chicken DT40 Tdp1-/-;hTDP1 cells + 20 nM CPT, ATP luminescence, 48 h | Potency, µM (highest dose often 46.2 µM), inactives show at the top dose activity change, negative = growth inhibition, actives largely listed as inhibitors | 12% of 420,000 active | AID 686979; further: potency means the concentration at half of the fitted maximal effect; nearly all actives have a fitted effect of over 55% in size
#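 Chicken DT40 Tdp1-/- cells complemented with human TDP1, 400 cells/well, exposed to compounds plus 20 nM camptothecin for at least 48 h at 37 C; viability read as ATP content by CellTiter-Glo luminescence.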
# DT40 TDP1 no CPT: qHTS for Inhibitors of human tyrosyl-DNA phosphodiesterase 1 (TDP1): qHTS in cells in absence of CPT. DT40 Tdp1-/- hTDP1 cells, no CPT, ATP luminescence, 48 h. 15% of 420,000 active. Potency, µM (highest dose often 46.2 µM), for inactives: top-dose activity change, negative = growth inhibition, actives largely listed as inhibitors. AID 686978, 2013; further: potency means the concentration at half of the fitted maximal effect; nearly all actives have a fitted effect of over 55% in size
#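 Readout: luminescence from CellTiter-Glo after 30 min in the dark at RT. Cells: DT40 Tdp1-/- with stable hTDP1, 400/well. Exposure: compounds alone, ≥48 hr, 37 °C.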
# ELG1 DNA repair: inhibitors of ELG1-dependent DNA repair in HEK293T cells | Potency, µM (doses to about 46.1 µM), for the others: top-dose activity change, negative = inhibition, most hits filed as inhibitors | HEK293T ELG1-luciferase reporter, luminescence, 16 h; DNA damage induced by 5-fluorouridine | 2.3% of 330,000 active | AID 504467; further: potency means the concentration at half of the fitted maximal effect; nearly all actives have a fitted effect of over 55% in size
#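 DMSO vehicle served as the neutral condition. Each well held 2,000 cells given 5-fluorouridine plus compound; after 16 hr at 37 °C/5% CO2, ONE-Glo was added and luciferase measured 30 min later.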
# IL-1B inflam inh: inhibitors of inflammasome signaling (IL-1 beta secretion) | THP-1 LPS/ATP IL-1B secretion, AlphaLISA, 16 h; active compounds read low | activity change, % at 57.5 µM | 4.7% of 360,000 active; in the data active means activity change below about -50%; inconclusive means mostly about -30% to -49%
#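 Secreted IL-1B measured by AlphaLISA bead assay after 16 h compound exposure of THP-1 cells; compounds (final up to 57.5 uM) added 1 h before LPS (250 ng/mL) and ATP (1.25 mM) stimulation; lower signal means less secretion.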
# HT1080 IDH1KD tx: HT-1080 IDH1 knockdown cell toxicity (counter line); 2% of 360,000 active; HT-1080 IDH1 knockdown viability, ATP luminescence, 48 h; Potency, µM (series often up to 46.1 µM), for inactives: at the highest dose activity, negative = toxicity, hits mostly cytotoxic;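 further: potency means the concentration at half of the fitted maximal effect; 0% = DMSO wells and -100% = cell-free medium wells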
#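 Luminescent ATP read-out (CellTiter-Glo, 10 min at room temperature) after 48 h compound exposure at 37 °C gave viability of IDH1-knockdown HT-1080 cells. Activity was normalised to DMSO and cell-free wells, then fitted as concentration-response curves.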
# The depositor's hits bear a star; ? = inconclusive; . = no result shown. Unless noted, the call rests on the fitted dose curve; in most records, active means well fitted curve in the direction sought with a large enough effect; inconclusive means small, poorly fitted or top-dose-only effect, or another doubt; inactive means no such curve, though single readings can be large; an effect the other way counts as inactive or inconclusive. Unless noted, on the % scale 0 is the no-effect control and ±100 the full control effect.
SMILES,HT1080NT lethal,DT40 TDP1 CPT,DT40 TDP1 no CPT,ELG1 DNA repair,IL-1B inflam inh,HT1080 IDH1KD tx
CCOc1ccc2cc(C3CC(c4ccco4)=NN3S(C)(=O)=O)c(Cl)nc2c1 (stereo unspecified),-1%,?,?,?,-60*,-8%
COCC1CCCCN1C(=O)c1ccc2oc(CCc3ccccc3)nc2c1 (stereo unspecified),-3%,?,?,?,0,-7%
CCOC(=O)C1(Cc2ccc(Cl)cc2)CCN(C(C)Cc2ccc(O)c(OC)c2)CC1 (stereo unspecified),-27%,9.2µM*,3.3µM*,-1%,-51*,-15%
O=C(N/N=C/c1ccc(Cl)cc1)c1ccc2c(c1)OCO2,?,?,13µM*,?,-6,?
CC(=O)N1c2ccc(S(=O)(=O)NCC3CCC(C(=O)Nc4ccc(F)cc4)CC3)cc2CC1C (stereo unspecified),.,16µM*,16µM*,.,.,.
CSCCC(C)N1CCC(Oc2ccc(C(=O)N3CCCC3)cc2)CC1 (stereo unspecified),-4%,-5%,-2%,-9%,0,-8%
CC(C)n1c(SCC(=O)NCc2ccco2)nnc1C1CC1,-8%,-8%,-2%,13%,15,-5%
CC(C)(C)c1ccc(OCCSc2nc(-c3cccs3)nc3cc(=O)[nH]n23)cc1,.,18µM*,?,.,.,.
O=C(CCSc1nc2ccccc2s1)N/N=C/c1c(O)ccc2ccccc12,?,6.5µM*,3.7µM*,-11%,192,?
O=C(NNc1ccc(C(F)(F)F)cc1[N+](=O)[O-])c1ccc(NS(=O)(=O)c2ccc(F)cc2)cc1,?,?,23µM*,21µM*,?,21µM*
COc1cccc2cc(-c3nc(-c4ccc(Cl)cc4)cs3)c(=O)oc12,.,-4%,?,.,.,.
COc1cc2nc(Nc3ccc(C)c(Cl)c3)nc(N)c2cc1OC,?,?,?,?,-94*,13µM*
C/C(=N\Nc1ccc(F)cc1)c1ccc(N2CCOCC2)c(F)c1,-14%,-25%,4%,2%,0,-3%
OCCN1CCOCCOc2ccccc2OCCOCC1,13%,3%,0%,0%,48,11%
COc1cc(OC)c(NC(=O)Cn2c(SCc3ccccc3F)nc3cccnc32)cc1Cl,.,-1%,-4%,.,.,.
CC(C)[C@H](Nc1ccc(C(F)(F)F)cc1[N+](=O)[O-])C(=O)O,-3%,2%,0%,5%,28,-7%
O=C(COC(=O)c1ccc(O)cc1)Nc1ccccc1-c1ccccc1,-20%,?,21µM*,?,10,-21%
CCNC(=O)C1(C)CCCN(C(=O)c2nc3ccccc3s2)C1 (stereo unspecified),21%,1%,-7%,.,-8,0%
C=CC[C@@H](CC(=O)N[C@@H](CO)Cc1ccccc1)C(=O)N[C@H](COC(=O)[C@H](CC=C)CC(=O)OC(C)(C)C)Cc1c[nH]c2ccccc12,?,?,21µM*,?,-29,-29%
COc1ccc(C2CCCN2C(=S)Nc2ccc(C)cc2C)cc1OC (stereo unspecified),4%,-23%,26µM*,?,-15,-11%
CCN(CC)c1ccc(/C=C/c2ccc3ccccc3n2)cc1,.,0.16µM*,0.16µM*,.,.,.
NC(=NCc1ccccc1)NC(=O)c1nc(Cl)c(N)nc1N,?,10µM*,23µM*,.,-61*,?
CC1CCN(CCCOc2ccc(Cl)cc2Br)CC1,?,?,?,9%,6,23µM*
Cn1nc(C(=O)N2CCN(c3ccccn3)CC2)c2ccccc2c1=O,7%,?,?,-19%,14,-3%
COC(=O)c1c(C)[nH]c(O)c1C=Nc1ccc(C(C)C)cc1,9%,?,18µM*,?,-101*,-4%
SMILES,HT1080NT lethal,DT40 TDP1 CPT,DT40 TDP1 no CPT,ELG1 DNA repair,IL-1B inflam inh,HT1080 IDH1KD tx
C[C@@H]1CN([C@@H](C)CO)C(=O)c2cc(C#Cc3ccccc3)cnc2O[C@H]1CN(C)C(=O)c1ccccc1F,-18%,?,?,.,?,-5%
CCN(C[C@H]1N[C@@](C)(C(=O)OC)[C@H]2C(=O)N(C)C(=O)[C@@H]12)S(=O)(=O)c1ccc(-c2ccccc2)cc1,?,?,?,-18%,-17,2%
Cc1ccc2nc(N3CCN(c4ccccc4F)CC3)c3nnnn3c2c1,.,2%,-1%,.,.,.
COc1ccc(/C=N/NC(=O)CCSc2nc3ccccc3s2)cc1OC,-3%,13µM*,29µM*,?,-20,-4%
Cc1cc(NCCCN)nc(-c2ccccc2O)n1,-21%,?,?,24%,-62*,-17%
COc1ccccc1CN1CC(C(=O)NCC2(O)CCCCC2)CCC1=O (stereo unspecified),3%,-2%,1%,.,5,7%
CCc1nc2c(OCc3ccc(Cl)cc3)cccn2c1N(C)C(=O)c1ccccc1F,-8%,?,?,.,1,-21%
CCn1cnc2cc(NCc3ccc(C)cc3)ccc21,-1%,-9%,-25%,?,-57*,-20%
COc1ccccc1-c1cc(NC(C)=O)c2ncc(-c3cccc(C(C)=O)c3)n2c1,?,23µM*,15µM*,.,-24,?
O=C1C2CCCCN2C(=O)N1CCCN1CCN(c2cccc(C(F)(F)F)c2)CC1 (stereo unspecified),4%,-26%,-25%,.,32,3%
COc1cc2cncnc2cc1OCCCCC(N)=O,0%,2%,1%,.,.,18%
CCc1nc2ccccc2n1CC1CC1(Cl)Cl (stereo unspecified),0%,1%,-10%,3%,13,1%
COc1ccc(-c2cc3c(c4c2ccn4C)C2CCC3C2)cc1OC (stereo unspecified),?,?,26µM*,.,-23,-27%
Cc1ccc(Cc2c(C)nc3c(-c4ccccc4)c(C)[nH]n3c2=O)cc1,.,6.5µM*,4.6µM*,.,.,.
O=c1c(-c2cc(-c3ccccc3)nc3c2COc2ccccc2-3)coc2ccc(Cl)cc12,.,-4%,0%,.,.,.
COc1ccc(/C=N/Nc2ncnc3scc(-c4ccccc4)c23)cc1OC,?,?,?,18µM*,-9,?
CCN(c1ccccc1)S(=O)(=O)c1ccc(OC)c(NC(=O)CNCCc2ccccc2)c1,?,26µM*,21µM*,?,?,?
COCCn1c(=O)cnc2cnc(Nc3cccc(OC)c3)nc21,.,9.2µM*,?,.,.,.
